Compound activity from PubChem.
Rows were chosen to be rich in hits. Some 2.3% of all compounds tested hit in one or more screens of this group.
Mcl1-Noxa inh – Mcl-1/Noxa interaction inhibition; Q07820; TR-FRET Mcl-1/Noxa peptide binding, 2 h; inhibition, % at 21.7 µM; actives 1.5% (n = 220,000); AID 1022;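 active means compounds that cut the protein-peptide binding signal by more than 50% relative to plate controls in a single-dose test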;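 further: His-tagged Mcl-1 with rhodamine Noxa BH3 peptide and terbium anti-His antibody; 0% = Mcl-1 plus Noxa peptide wells and 100% = peptide-only wells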
Target sequence (Q07820 whole entry, looked up): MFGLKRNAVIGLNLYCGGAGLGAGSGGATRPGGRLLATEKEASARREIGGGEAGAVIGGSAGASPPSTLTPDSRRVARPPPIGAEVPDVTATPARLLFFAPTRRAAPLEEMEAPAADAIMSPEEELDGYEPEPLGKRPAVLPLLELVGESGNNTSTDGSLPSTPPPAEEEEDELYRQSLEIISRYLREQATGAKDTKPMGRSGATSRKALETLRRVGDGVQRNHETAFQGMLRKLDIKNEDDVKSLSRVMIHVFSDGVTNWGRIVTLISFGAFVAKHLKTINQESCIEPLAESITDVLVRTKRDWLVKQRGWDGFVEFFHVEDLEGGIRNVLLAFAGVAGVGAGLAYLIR
Mcl1 Bid PPI – disrupts binding of human Mcl-1 to Bid peptide. Q07820. TR-FRET Mcl-1/Bid-Dy647 peptide binding, 1536-well. inhibition, % at 21.7 µM. actives 0.97% (n = 220,000);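 active means compounds that cut the binding signal by more than half at the single screening dose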;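 further: His-tagged Mcl-1 with europium anti-His antibody binding Bid BH3 peptide; 0% = Mcl-1 plus peptide wells and 100% = peptide-only wells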
MCL1-BIM inh – inhibitors of human MCL1 binding to BIM-BH3 peptide. Q07820. GST-MCL1 / FITC-Bim-BH3 fluorescence polarization. inhibition, % at 10.9 µM. actives 0.68% (n = 320,000);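 active means inhibition above the mean inhibition of all tested compounds plus 3 SD, set per campaign, cut at about 40% in these data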;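 further: 0% = DMSO wells and 100% = unlabeled Bim-BH3 peptide control; higher means more loss of mP so more displacement of Bim peptide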
GLD-1 TGE inh – GLD-1-TGE RNA interaction inhibition (C. elegans); AID 2280; purified GLD-1 + fluorescein TGE RNA, fluorescence polarization; inhibition, % at 5.96 µM; actives 0.44% (n = 320,000); Q17339;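 active means percent inhibition above a per-plate cutoff, the plate mean of test compounds plus 3 SD, cut at about 30% in these data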;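 further: 0% = DMSO wells with GLD-1 and probe and 100% = wells lacking GLD-1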
BCLXL inh – blocks human Bcl-xL binding to Bim BH3 peptide; AID 2129; GST-Bcl-xL / FITC-Bim BH3 peptide fluorescence polarization; actives 0.7% (n = 320,000); inhibition, % at 10.9 µM;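 active means inhibition above the mean of all tested compounds plus 3 SD, cutoff set per campaign, cut at about 30% in these data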;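 further: 0% = DMSO wells and 100% = unlabeled Bim-BH3 peptide competitor; inhibitors lower millipolarization by displacing the labeled peptide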
Target sequence (Q07817 whole entry, looked up): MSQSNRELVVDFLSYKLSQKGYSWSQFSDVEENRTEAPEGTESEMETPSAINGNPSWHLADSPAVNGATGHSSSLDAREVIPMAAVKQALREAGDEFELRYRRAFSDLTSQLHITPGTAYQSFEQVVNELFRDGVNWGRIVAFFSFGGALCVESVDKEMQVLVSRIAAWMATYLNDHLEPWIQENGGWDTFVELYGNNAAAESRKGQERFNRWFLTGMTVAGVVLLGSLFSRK
Mcl-1 Bim block – human Bim-Mcl-1 interaction inhibition; actives 0.1% (n = 190,000); inhibition, % at 10 µM; AID 1009; Bead-based flow cytometry, Bim peptide-Mcl-1 binding; in the data active means inhibition above about 40%;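 further: 0% = no compound tracer wells and 100% = peptide blocker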
Active calls of the source: *; / = no result given.

SMILES	Mcl1-Noxa inh	Mcl1 Bid PPI	MCL1-BIM inh	GLD-1 TGE inh	BCLXL inh	Mcl-1 Bim block
COc1ccc(CCNC(=O)CCNS(=O)(=O)c2ccc3c(c2)CCN3C(C)=O)cc1OC	-7.1	57.6*	1.9	2.6	4.7	-3.0
Cc1ccc(S(=O)(=O)NNC(=O)Nc2ccc([N+](=O)[O-])cc2)c(C)c1	/	/	-3.2	5.7	1.4	/
CC(Oc1ccc(Cl)cc1Cl)C(=O)N(C)c1ccccc1 (stereo not given)	15.9	94.2*	6.7	8.9	-0.2	0.0
Cc1ccc(OCCC(=O)OCC(=O)NCCc2ccc(Cl)cc2)cc1	/	/	-6.1	6.9	5.3	/
COCCCn1c(=O)/c(=C\c2ccccc2OC(C)C)s/c1=C(/C#N)C(=O)Nc1ccc(C(=O)O)cc1	62.7*	-21.8	-18.0	5.2	-2.4	/
O=C1N/C(=N/NC(=O)c2cccc3ccccc23)S/C1=C\c1ccccc1OCc1ccccc1	19.2	56.6*	/	/	/	-1.0
CCN(CC)c1ccc(NC(=O)CCCCCN2C(=O)c3ccccc3C2=O)cc1	63.3*	-2.1	7.0	0.3	6.7	0.0
COc1ccc(NS(=O)(=O)c2cccc(C(=O)O)c2)cc1	24.3	-24.2	13.4	6.4	12.5	-3.0
O=C(NCC1CCCO1)c1cccc2c1C(=O)c1ccc(N3CCC(Cc4ccccc4)CC3)cc1S2(=O)=O (stereo not given)	/	/	/	6.2	/	/
N#CC(C#N)=C1C=CC=CN1/C(=C\c1ccccc1Cl)C(=O)c1ccccc1	64.0*	12.6	43.5*	25.8	51.5*	25.0
Cc1cccc(NC(=O)c2cccc3c2-c2ccccc2C3=O)n1	-5.1	20.5	-0.8	3.7	67.4*	0.0
CC1=NOC(=O)/C1=C\c1ccc(-c2ccc(Cl)cc2Cl)o1	87.3*	88.1*	/	/	/	-4.0
C#CCOCCOCCOCCNc1nc(N2CCN(C(=O)[C@H](CCCCN)n3cc(C(N)CC(C)C)nn3)CC2)nc(N2CCN(C(=O)[C@H](CCC(=O)O)n3cc(C(N)[C@H](C)CC)nn3)CC2)n1 (stereo not given in full)	36.8	82.4*	2.5	2.8	6.6	-2.0
CC(NC(=O)COc1ccc(N(C)S(=O)(=O)c2ccccc2)cc1)c1ccccc1 (stereo not given)	7.3	-29.7	5.1	3.0	3.1	-3.0
C=CCNC(=S)Nc1ccc(N(C)C)cc1	4.1	-48.6	8.7	4.6	4.4	/
Cc1cc(-c2nnc(SCC(=O)c3ccc4c(c3)OCCO4)o2)no1	58.9*	-26.8	9.8	5.3	3.1	-2.0
CN(CC(=O)Nc1ccc(Cl)c(C(F)(F)F)c1)C(=O)C1CSC2(C)CCC(=O)N12 (stereo not given)	/	/	-10.8	-3.7	-7.1	/
CCc1ccc(S(=O)(=O)/N=C2\C=C(Nc3ccc(O)cc3)C(=O)c3ccccc32)cc1	/	/	11.7	7.4	5.2	/
CN1/C(=C\P(=O)(N(C)C)N(C)C)C(C)(C)c2ccccc21	-0.9	-16.5	46.8*	58.8*	45.5*	0.0
Cc1cccc(OCc2nc(C#N)c(NCc3ccc4c(c3)OCO4)o2)c1	8.0	82.9*	-5.3	0.2	-1.7	0.0
Cc1cc(S(=O)(=O)n2[nH]c(=O)c(CCO)c2C)c(Cl)cc1Cl	/	/	4.7	11.2	67.0*	/
O=C(NCc1ccco1)c1ccc2nc3sc4c(c3c(=O)n2c1)CCCC4	67.8*	2.2	9.0	-0.1	10.8	8.0
COc1ccc(NS(=O)(=O)c2ccc(N3CCOCC3)c(NC(=O)c3ccc(F)cc3)c2)cc1	21.3	10.6	6.9	-1.1	4.3	-2.0
COCCn1c(-c2ccc(F)cc2)nc2oc3cc(OC)ccc3c(=O)c2c1=O	-22.7	37.6	0.9	6.2	3.0	/
COc1ccccc1NCCC(=O)OCC(=O)NCc1ccco1	64.3*	-42.5	19.9	6.0	5.3	0.0
SMILES	Mcl1-Noxa inh	Mcl1 Bid PPI	MCL1-BIM inh	GLD-1 TGE inh	BCLXL inh	Mcl-1 Bim block
O=C(COc1ccc(S(=O)(=O)N2CCCC2)cc1)NCc1ccccn1	/	/	1.3	-1.2	-2.7	/
O=C(Nc1cccc(S(=O)(=O)N2CCOCC2)c1)c1c2c(nc3ccccc13)CCC2	73.8*	-50.8	29.8	-0.5	13.5	0.0
C#CCOCCOCCOCCNc1nc(N2CCN(C(=O)[C@H](C)n3cc(CCCN=C(N)N)nn3)CC2)nc(N2CCN(C(=O)[C@H](CCCCN)n3cc(CCCC)nn3)CC2)n1	40.2	72.3*	/	/	/	-1.0
COc1ccccc1COCC(O)CNCC1(N2CCCCC2)CCCCC1 (stereo not given)	12.0	62.2*	6.7	2.3	7.0	-2.0
O=C(O)CC1(CC(=O)N2CCC(C(=O)O)CC2)CCCC1	/	/	0.4	8.7	2.3	/
N#Cc1nc(COc2ccc(Cl)cc2)oc1NCc1ccc2c(c1)OCO2	-4.5	-16.5	-1.0	-4.9	4.6	0.0
CC1(C)CC(=O)/C(=C(\O)Cc2ccccc2)C(=NCCCCCC(=O)O)C1	12.7	-4.8	-0.3	4.7	3.1	-3.0
COc1ccc(NC(=O)/C(C#N)=C/c2ccc(Br)o2)cc1	57.6*	-30.7	24.6	2.7	5.1	0.0
COC(=O)CNc1c(-c2ccccn2)nc2ccc(Br)cn12	-4.7	-59.1	55.1*	50.3*	46.7*	0.0
CCN1CCN(c2ccc(N3CCN(C(=O)c4ccc(Br)o4)CC3)nn2)CC1	/	/	-4.6	8.5	4.0	/
O=C(Nc1ccc(N2CCOCC2)cc1)Nc1ccc2nc(-c3ccco3)c(-c3ccco3)nc2c1	102.1*	42.5	12.4	14.7	19.7	7.0
Cc1ccccc1-c1cc2nc(-c3ccc([N+](=O)[O-])cc3)cc(=O)n2[nH]1	-12.2	-60.1	0.2	-6.8	5.0	0.0
O=C(Nc1ccc(-c2nc3ccccc3o2)cc1)c1ccc(N2CCOCC2)c([N+](=O)[O-])c1	15.8	6.0	2.5	2.3	3.2	-1.0
COc1cccc(NC(=O)CN(C)C(=O)c2c(C)nn(-c3ccccc3)c2Cl)c1	/	/	5.0	2.4	4.8	/
Cc1cccc(NC(=O)CNC(=O)CN2C(=O)NC3(CCCc4ccccc43)C2=O)c1C (stereo not given)	/	/	2.6	3.7	-1.1	/
COc1ccc(C(CC(=O)N2CCCC(C)C2)c2c(OC)cc(OC)c3c(-c4ccccc4)cc(=O)oc23)cc1 (stereo not given)	59.3*	-102.5	19.7	8.5	0.7	/
C=CCc1cc(Cl)ccc1OCCCn1ccnc1	/	/	8.5	7.0	4.9	/
O=C(NCc1ccncc1)C(=O)Nc1nc(C23CC4CC(CC(C4)C2)C3)cs1	-77.9	-33.2	8.6	2.6	-1.6	-4.0
O=S(=O)(c1ccc2nc(-c3ccco3)c(-c3ccco3)nc2c1)N1CCOCC1	89.5*	24.6	26.0	9.7	20.0	8.0
CC1CCc2sc(C(=O)NN)cc2C1 (stereo not given)	2.6	-7.4	3.3	72.0*	-0.8	-5.0
Cc1ccc(S(=O)(=O)N/N=C/c2cnn(C)c2C)cc1	4.0	70.1*	0.5	-4.2	-1.2	-8.0
O=C(CCS(=O)(=O)c1ccccc1)N(CCCN1CCOCC1)c1nc2ccc(F)cc2s1	/	/	-3.1	-7.7	7.2	/
O=C1/C(=C/c2cccnc2)SC(=S)N1c1ccccc1	16.1	-5.5	17.4	-0.5	8.0	-7.0
